Source: PubChem BioAssay (Tox21)
Records with an inconclusive call do not appear. Active and inactive are the calls of the source. The call rests on the fitted dose curve.

What follows are compounds tested against Beta-2 adrenergic receptor (Homo sapiens) (UniProt P07550) (assay: Adrenergic beta2 receptor (ADRB2) small molecule agonists, cell-based qHTS assay (AID 1963593)). Conditions: CHO-ADRB2 cells, cAMP HTRF, 30 min; series mostly up to 92.4 µM; activation: at the top concentration.
Excerpt: National Center for Advancing Translational Sciences [NCATS]
Division of Preclinical Innovation [DPI]
U.S. Environmental Protection Agency [EPA]
National Institutes of Environmental Health Sciences [NIEHS]
National Toxicology Program [NTP]
U.S. Food and Drug Administration [FDA]
Beta adrenergic receptors (Beta-ARs) belong to the G-protein coupled receptor (GPCR) superfamily, includes three subtypes - beta1, beta2, and beta3. Beta1-AR is the predominant receptor subtype expressed in the heart, and beta2-AR is expressed in the kidney, lung, blood vessel and in the heart, and beta3 is found in the adipocytes. Beta1 and 2 ARs couple to Gs protein and elevate cyclic adenosine mono phosphate (cAMP), which activates protein kinase A and leads to the downstream signaling responsible for the physiological actions. Beta-AR agonists or antagonists are the most prescribed therapeutic agents for heart failure and asthma, and these were one of the first target receptors for the rational drug design. Tox21 10K compound library was screened using the cAMP-Gs dynamic assay (Cisbio Bioassays, Shelton, CT) to identify agonists/antagonists of the Gs-coupled human adrenergic, beta2 receptor (ADRB2) in the CHO-ADRB2 cell line (Codex BioSolutions, Inc. Gaithersburg, MD), which stably over-expresses ADRB2. The principle of cAMP-Gs dynamic assay is based on HTRF technology, which facilitates the fluorescence resonance energy transfer (FRET) between donor Europium cryptate and acceptor d2-labeled cAMP. The cAMP generated within cells competes with the red acceptor, d2-labled cAMP, for binding to the monoclonal anti-cAMP-cryptate (Europium donor). An increase in intracellular cAMP leads to the disruption of FRET signal, and the signal is inversely proportional to the cAMP concentration. Isoproterenol HCl (Sigma-Aldrich, St. Louis, MO) was used as a positive control in the screening.
Tox21 Assay Protocol Summary:
CHO-ADRB2 cells were dispensed at 1,000/well in 4uL assay medium into white/solid 1536-well plates (Greiner Bio-One North America Inc., Monroe, NC) using a Multidrop Combi dispenser (ThermoFisher Scientific, Waltham, MA). The assay plates were incubated at 37C and 5% CO2 for an overnight (18-20hr). Then positive control and test compounds dissolved in DMSO were transferred to the assay plates at 23nL using a Pintool station (Wako, San Diego, CA). Following the compound and positive control transfer, 1uL stimulation mix containing 100uM IBMX and 25uM Ro-20-1724 was added to each well of the assay plates using BioRAPTR Flying Reagent Dispenser (FRD, Beckman Coulter, Brea, CA). The assay plates were incubated at room temperature for 0.5hr. Then 2.5ul each d2-labled cAMP and anti-cAMP-cryptate solutions were added separately to each well of the assay plates using an FRD and the assay plates were incubated at room temperature for 1hr.
On the % scale 0 is the no-effect control and ±100 the full control effect.

Sequence of Beta-2 adrenergic receptor (Homo sapiens) (P07550 whole entry, looked up): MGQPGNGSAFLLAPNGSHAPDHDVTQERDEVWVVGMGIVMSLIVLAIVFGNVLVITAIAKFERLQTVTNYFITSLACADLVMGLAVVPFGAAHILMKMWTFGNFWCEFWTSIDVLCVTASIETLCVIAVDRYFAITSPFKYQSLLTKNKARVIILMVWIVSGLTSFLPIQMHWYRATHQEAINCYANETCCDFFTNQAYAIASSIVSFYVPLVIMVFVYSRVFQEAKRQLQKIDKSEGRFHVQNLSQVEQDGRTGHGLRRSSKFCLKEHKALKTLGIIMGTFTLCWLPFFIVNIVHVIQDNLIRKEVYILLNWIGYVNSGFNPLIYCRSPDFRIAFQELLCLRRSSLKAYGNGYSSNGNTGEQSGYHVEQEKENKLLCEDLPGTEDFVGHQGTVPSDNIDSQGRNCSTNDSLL

| SMILES | activation | Potency |
| --- | --- | --- |
| CN(C)CCN(Cc1ccccc1)c1ccccn1 | -5.84% [at 42.5 µM] (inactive) | – |
| O=[N+]([O-])c1cccc(S(=O)(=O)O)c1 | -14.3% (inactive) | – |
| C[C@H](CS)C(=O)N1CCC[C@H]1C(=O)O | 31.7% [at 42.5 µM] (inactive) | – |
| CN(C)c1ccc(SC#N)cc1 | 0.445% (inactive) | – |
| N#C/C(=C1/SC[C@@H](c2ccc(Cl)cc2Cl)S1)n1ccnc1 | -0.877% [at 42.5 µM] (inactive) | – |
| COc1nc(N)nc2c1ncn2[C@@H]1O[C@H](CO)[C@@H](O)[C@@H]1O | 10.9% [at 42.5 µM] (inactive) | – |
| c1ccc(-c2ccccc2-c2ccccc2)cc1 | -26% (inactive) | – |
| C=CCN(CC=C)CC=C | 16.4% (inactive) | – |
| CC1(COc2ccc(CC3SC(=O)NC3=O)cc2)CCCCC1 (stereo not given) | 3.27% [at 42.5 µM] (inactive) | – |
| O=C(c1ccccc1)C1CCC1 | -21.3% (inactive) | – |
| CCCC(=O)OC(C)(C)Cc1ccccc1 | 29.7% (inactive) | – |
| CN(C)C(=O)NC1(c2ccccc2)CCN(CCC[C@]2(c3ccc(Cl)c(Cl)c3)CCCN(C(=O)c3ccccc3)C2)CC1 | 0.625% [at 19 µM] (inactive) | – |
| O=C(O)COCCN1CCN(C(c2ccccc2)c2ccc(Cl)cc2)CC1 (stereo not given) | – | inactive |
| CC(C)c1cccc(C(C)C)c1N1C(=O)c2ccc(O)cc2C1=O | -0.851% (inactive) | – |
| CC(C)(CO)[C@@H](O)C(=O)NCCCO | -23.3% [at 42.5 µM] (inactive) | – |
| CC1CCCNC1 (stereo not given) | 38% (inactive) | – |
| CN(C)[C@@H]1C(=O)C(C(N)=O)=C(O)[C@@]2(O)C(=O)C3=C(O)c4c(O)cccc4C[C@H]3C[C@@H]12 | -23.1% [at 42.5 µM] (inactive) | – |
| O=[N+]([O-])c1ccc(Cl)cc1Cl | 8.95% (inactive) | – |
| O=c1[nH]c2ccc(S(=O)CCN3CCC(Cc4ccc(F)cc4)CC3)cc2o1 (stereo not given) | -22% (inactive) | – |
| O=C(O)Cn1cnnn1 | 0.274% [at 42.5 µM] (inactive) | – |

| SMILES | activation | Potency |
| --- | --- | --- |
| C=C1CC[C@H](O)CC1=C/C=C1\CCC[C@]2(C)[C@@H]([C@H](C)/C=C/[C@H](C)C(C)C)CC[C@@H]12 | -5.41% (inactive) | – |
| CCOC(=O)[C@@H](C)Oc1ccc(Oc2nc3ccc(Cl)cc3o2)cc1 | 15.6% (inactive) | – |
| COc1ccc(-c2nc3ccc(C4=NNC(=O)CC4C)cc3[nH]2)cc1 (stereo not given) | -12.8% [at 42.5 µM] (inactive) | – |
| COc1cc([N+](=O)[O-])ccc1N | 3.32% (inactive) | – |
| CCCCCCCCCCCCOCCOS(=O)(=O)O | -26.3% (inactive) | – |
| CC/C=C\CCCCCO | -6.17% (inactive) | – |
| CN1CCCN(C(c2ccccc2)c2ccc(Cl)cc2)CC1 (stereo not given) | -6.31% [at 42.5 µM] (inactive) | – |
| O=C(O)c1cc(Br)c(O)c(Br)c1 | -4.14% (inactive) | – |
| COC(=O)c1ccccc1OC | 2.25% (inactive) | – |
| CC[C@@]1(c2ccccc2)NC(=O)N(C)C1=O | 19.4% [at 42.5 µM] (inactive) | – |
| CN1[C@@H]2CC(OC(=O)[C@H](CO)c3ccccc3)C[C@H]1[C@@H]1O[C@@H]12 (stereo not given in full) | 6.27% (inactive) | – |
| CC(O)CN (stereo not given) | -0.702% (inactive) | – |
| N#CCCNCCC#N | 1.17% (inactive) | – |
| Nc1ccn([C@H]2CS[C@@H](CO)O2)c(=O)n1 | -20.5% (inactive) | – |
| N#CCCCC(C#N)CCC#N (stereo not given) | -2.92% (inactive) | – |
| CC(C)[C@H]1CC[C@H](C)C[C@@H]1O | 8.45% (inactive) | – |
| CCCCN(CCCC)CCC(O)c1cc2c(Cl)cc(Cl)cc2c2cc(C(F)(F)F)ccc12 (stereo not given) | 6.2% [at 42.5 µM] (inactive) | – |
| O=C(Oc1ccccc1)c1ccc2ccccc2c1O | -2.34% (inactive) | – |
| C=C(C)[C@@H]1CC=C(C)CC1 | 1.51% (inactive) | – |
| Cc1onc(-c2c(Cl)cccc2Cl)c1C(=O)N[C@@H]1C(=O)N2[C@@H]1SC(C)(C)[C@@H]2C(=O)O | 0.984% [at 42.5 µM] (inactive) | – |
